ERa coact inh – blocks coactivator binding to human estrogen receptor alpha; P03372; TR-FRET ER-alpha LBD / SRC-1 peptide, estradiol-bound; inhibition, % at 25.6 µM; 86,000 compounds, 1.7% hits; AID 629; in the data active = inhibition above about 50%;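 note: 0% = receptor plus peptide control and 100% = peptide only without receptor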
Smad3 inh – blocks human Smad3 binding to FoxH1 peptide; P84022; TR-FRET Smad3/Dy647-FoxH1 peptide binding, europium anti-His; inhibition, % at 25 µM; 88,000 compounds, 0.29% hits; AID 630;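 active = compounds that reduce the energy-transfer binding signal between the protein and its labelled peptide by more than half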;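 note: 0% = Smad3 plus labelled peptide maximal FRET and 100% = peptide-only background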
Calb biofilm kill – kills Candida albicans biofilms; 85,000 compounds, 0.14% hits; AID 834; C. albicans biofilm + clotrimazole, Alamar Blue; inhibition, % at 6 µM;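 active = inhibition above 20%; inactive = inhibition below 20%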;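 note: preformed 24 hr biofilms exposed to compound for 48 hr; 0% = biofilm without compound and 100% = blank killed by clotrimazole plus chlorhexidine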
ERb coact inh – blocks coactivator binding to human estrogen receptor beta | TR-FRET ER-beta LBD / SRC1-Cy5 peptide binding; receptor agonist-loaded with 1 µM estradiol | inhibition, % at 25.6 µM | 86,000 compounds, 1.3% hits | AID 633;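 active = compounds whose percent inhibition of the receptor-coactivator binding signal exceeds about 50% in the single-dose screen, limit read from the data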;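 note: 0% = receptor plus peptide wells without compound and 100% = peptide-only wells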
Target sequence (Q92731 whole entry, looked up, the tested form may be a part): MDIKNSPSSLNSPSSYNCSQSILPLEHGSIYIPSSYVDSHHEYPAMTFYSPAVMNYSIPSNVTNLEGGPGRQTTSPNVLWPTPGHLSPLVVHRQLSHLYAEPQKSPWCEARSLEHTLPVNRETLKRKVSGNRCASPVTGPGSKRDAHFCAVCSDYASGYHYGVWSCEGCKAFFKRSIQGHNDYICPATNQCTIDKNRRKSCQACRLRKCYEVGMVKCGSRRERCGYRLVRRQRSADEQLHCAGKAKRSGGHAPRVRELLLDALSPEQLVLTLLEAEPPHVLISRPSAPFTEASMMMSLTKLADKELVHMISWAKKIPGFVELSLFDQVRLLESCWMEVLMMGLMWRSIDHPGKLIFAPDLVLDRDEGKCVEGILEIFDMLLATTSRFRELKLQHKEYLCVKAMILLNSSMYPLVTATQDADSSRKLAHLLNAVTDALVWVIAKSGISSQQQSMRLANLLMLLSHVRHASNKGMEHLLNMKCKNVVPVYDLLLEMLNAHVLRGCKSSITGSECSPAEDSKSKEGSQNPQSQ
ERa SRC1 pot – enhances coactivator binding to human estrogen receptor alpha; 86,000 compounds, 1.3% hits; P03372; TR-FRET ERalpha-LBD/SRC-Cy5 coactivator binding, 2 h; 100 = basal binding, no effect; coactivator binding (% of control), % at 25.6 µM; in the data active = activity above about 200%;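 note: binding measured in presence of low estradiol as agonist stimulus; 0% = peptide alone without receptor and 100% = receptor with peptide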
Numbers without * were called inactive; [ ] = another dose, or the depositor's remark. In the library only some 3.6% were active in any assay of this set; here they are far more common.

Screening CCOC(=O)CSc1nc2ccccc2c(=O)n1CCC(=O)NCCc1ccc(OC)c(OC)c1 returned ERa coact inh 20.8, Smad3 inh 1.8, Calb biofilm kill 5.7, ERb coact inh 8.8 and ERa SRC1 pot 125.3.
Screening Cc1[nH]c(=O)[nH]c(=O)c1NC(=O)c1cccs1 returned ERa coact inh 86.5*[fluorescence artefact?], Smad3 inh 4.3, Calb biofilm kill 9.4, ERb coact inh -5.7 and ERa SRC1 pot 101.6.
NC(=O)c1ccc([N+](=O)[O-])cc1SCc1ccccc1 was read as ERa coact inh 39.3, Smad3 inh -7.1, Calb biofilm kill 13.6, ERb coact inh 53.3*[fluorescence artefact?] and ERa SRC1 pot 54.4.
Screening COc1ccc(CCN2C(=O)c3ccncc3C2=O)cc1OC returned ERa coact inh -7.6, Smad3 inh -1.2, Calb biofilm kill 2.5, ERb coact inh -1.4 and ERa SRC1 pot 100.8.
`CC(C)CNC(=O)c1c(N)n(/N=C/c2ccccn2)c2nc3ccccc3nc12` gave ERa coact inh 69.2*, Smad3 inh 3.6, Calb biofilm kill 3.1, ERb coact inh 27.5 and ERa SRC1 pot 228.2*[fluorescence artefact?].
Fc1ccc(Cn2nnnc2CN2CCN(C3CCCCC3)CC2)cc1 was read as ERa coact inh -4.3, Smad3 inh 0.8, Calb biofilm kill 4.3, ERb coact inh 0.9 and ERa SRC1 pot 217.6*[fluorescence artefact?].
O=C1c2ccccc2NC(c2ccccc2)N1Cc1ccco1 (centres undefined) was read as ERa coact inh 6.9, Smad3 inh 7.2, Calb biofilm kill 36.8*, ERb coact inh 8.8 and ERa SRC1 pot 83.3.
For COc1nc(-c2ccccc2)ccc1-c1noc(-c2ccc(F)cc2)n1 the results were ERa coact inh 2.1, Smad3 inh -7.5, Calb biofilm kill -2.8, ERb coact inh -0.7 and ERa SRC1 pot 125.7.
For O=C(Nc1cccc(C(=O)N2CCOCC2)c1)c1cccnc1 the results were ERa coact inh -1.4, Smad3 inh -1.8, Calb biofilm kill 8.9, ERb coact inh -7.4 and ERa SRC1 pot 91.2.
`Cc1nnc(NCc2ccncc2)c2ccccc12` gave ERa coact inh 59.6*[fluorescence artefact?], Smad3 inh 4.5, Calb biofilm kill 2.8, ERb coact inh 50.3*[fluorescence artefact?] and ERa SRC1 pot 178.8.
COc1ccc(-c2nc(N)c3ncn([C@H]4O[C@H](CO)[C@@H](O)[C@@H]4O)c3n2)cc1 was read as Smad3 inh 5.9.
For Cc1cc(C)cc(N(CC(=O)N2CCn3c2nc2ccccc23)S(=O)(=O)c2c(C)noc2C)c1 the results were ERa coact inh -2.0, Smad3 inh 1.2, Calb biofilm kill 10.6, ERb coact inh -6.9 and ERa SRC1 pot 115.9.
`COc1ccc(NC(=O)Cn2c(-c3ccccc3)cn(-c3ccc(C)cc3)c2=O)cc1` gave ERa coact inh 4.9, Smad3 inh -399.5, Calb biofilm kill 4.3, ERb coact inh 4.2 and ERa SRC1 pot 200.9*.
`C[C@H]1CCC/C=C\[C@@H]2C[C@H](OC(=O)CN(C)C)C[C@H]2[C@@H](O)/C=C\C(=O)O1` gave Smad3 inh 4.8.
`Cn1cnnc1SCC(=O)Nc1ccc2nc(SCc3ccccc3)sc2c1` gave ERa coact inh -36.3, Smad3 inh 6.4, Calb biofilm kill -2.6, ERb coact inh 9.9 and ERa SRC1 pot 366.2*[fluorescence artefact?].
Screening CCN(Cc1cc(Cl)cc(C)c1O)Cc1c(O)ccc2ccccc12 returned Smad3 inh 6.9.
For COc1cccc2cc(-c3csc(CCn4nc(C)cc4C)n3)c(=O)oc12 the results were ERa coact inh 2.1, Smad3 inh -6.9, Calb biofilm kill 10.1, ERb coact inh -0.1 and ERa SRC1 pot 103.4.
For CCn1c(COc2ccccc2OC)nnc1SCC#N the results were ERa coact inh 8.1, Smad3 inh 0.4, Calb biofilm kill -5.8, ERb coact inh 7.7 and ERa SRC1 pot 111.6.
`O=C(CSc1nc2ccc(NC(=O)CSc3nnnn3Cc3ccccc3)cc2s1)Nc1ccccc1` gave ERa coact inh 40.6, Smad3 inh 7.4, ERb coact inh 22.7 and ERa SRC1 pot 116.4.
For C/C(=N/NC(=O)c1cc2ccccc2cc1O)C1C(=O)c2ccccc2C1=O the results were ERa coact inh 78.5*[fluorescence artefact?], Smad3 inh 8.6, Calb biofilm kill -1.2, ERb coact inh 64.9*[fluorescence artefact?] and ERa SRC1 pot 20.5.
Screening N#Cc1cc(Oc2cccnc2)c(Oc2cccnc2)cc1C#N returned ERa coact inh 45.8, Smad3 inh 0.8, Calb biofilm kill -5.5, ERb coact inh 61.1*[fluorescence artefact?] and ERa SRC1 pot 46.5.
`COc1nc(-c2ccccc2)ccc1-c1noc(-c2cccnc2)n1` gave ERa coact inh 29.1, Smad3 inh 13.2, Calb biofilm kill 10.7, ERb coact inh 14.4 and ERa SRC1 pot 487.2*[fluorescence artefact?].
CN1CCN(S(=O)(=O)c2ccc(N(C)CC(=O)Nc3ccc(F)cc3)nc2)CC1 was read as ERa coact inh -6.1, Smad3 inh -0.4, Calb biofilm kill 7.3, ERb coact inh 7.8 and ERa SRC1 pot 162.1.
Screening COC(=O)c1ccc(CSc2nc3c(cnn3-c3ccc(F)cc3)c(=O)[nH]2)o1 returned ERa coact inh -20.5, Smad3 inh 3.2, Calb biofilm kill 8.6, ERb coact inh 20.6 and ERa SRC1 pot 516.5*.
Screening Cn1nc(C(=O)Nc2c(-c3ccccc3)nc3sccn23)c2ccccc2c1=O returned ERa coact inh 62.2*[fluorescence artefact?], Smad3 inh 3.2, Calb biofilm kill 5.1, ERb coact inh 16.1 and ERa SRC1 pot 85.2.
`c1coc(Cn2nnnc2CN2CCN(C3CCCC3)CC2)c1` gave ERa coact inh 2.2, Smad3 inh 0.6, Calb biofilm kill 2.2, ERb coact inh 14.4 and ERa SRC1 pot 94.2.
Screening Cc1ccccc1NC(=O)CSc1nc(N)c(C#N)cc1C#N returned ERa coact inh 4.7, Smad3 inh -4.4, Calb biofilm kill -1.3, ERb coact inh 25.1 and ERa SRC1 pot 81.4.
`COc1ccc(S(=O)(=O)Cc2ccc(C(=O)N3CCc4ccccc4C3)o2)cc1` gave ERa coact inh -2.1, Smad3 inh -9.0, Calb biofilm kill -2.9, ERb coact inh 1.4 and ERa SRC1 pot 119.4.
Cc1ccc2c(c1)c(CC(=O)Nc1ccc(F)cc1)c(C(=O)O)n2C was read as ERa coact inh -6.3, Smad3 inh 6.0, Calb biofilm kill -0.7, ERb coact inh 2.7 and ERa SRC1 pot 107.1.
`CC(=O)n1cc(C(C[N+](=O)[O-])SCCN)c2ccccc21` (centres undefined) gave ERa coact inh 9.8, Smad3 inh 7.7, Calb biofilm kill 8.8, ERb coact inh -3.7 and ERa SRC1 pot 87.1.
Cc1cccc(NC(=O)CSc2nnc(-c3ccco3)c(-c3ccco3)n2)c1C was read as ERa coact inh 73.6*[fluorescence artefact?], Smad3 inh 3.2, Calb biofilm kill 2.7, ERb coact inh 76.8*[fluorescence artefact?] and ERa SRC1 pot 31.8.
For O=C(COC(=O)c1ccccc1NC(=O)c1ccco1)Nc1ccc2c(c1)OCO2 the results were ERa coact inh 70.5*[fluorescence artefact?], Smad3 inh -0.5, Calb biofilm kill 10.1, ERb coact inh 21.7 and ERa SRC1 pot 88.2.
O=C1c2ccccc2C(Nc2ccc3c(c2)OCCO3)N1Cc1ccc2c(c1)OCO2 (centres undefined) was read as ERa coact inh -0.4, Smad3 inh 10.7, Calb biofilm kill 3.8, ERb coact inh -8.4 and ERa SRC1 pot 98.9.
`CCOC(=O)CSc1nc2ccccc2c(=O)[nH]1` gave ERa coact inh -8.7, Smad3 inh -0.8, Calb biofilm kill 12.5, ERb coact inh -9.8 and ERa SRC1 pot 127.3.
